The full list was thinned out, with hits kept by preference.
L3MBTL1 block – L3MBTL1 (human) inhibition; Q9Y468; AlphaScreen L3MBTL1–H3K9me1 peptide binding; Potency, µM (top dose mostly 57.1 µM), without a hit: at the top dose activity, negative = inhibition, hits mostly inhibitors; actives 0.66% (n = 230,000); AID 485360; further: nearly all actives have a fitted effect of over 60% in size
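L3MBTL1 (50 nM) pre-complexed 30 min with biotinylated H3(1-15)K9me1 peptide (75 nM), then compounds added for 30 min at room temperature; AlphaScreen streptavidin donor/nickel chelate acceptor beads (10 ug/mL final) read after 30 min dark incubation.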
KDM4E inh – inhibitors of human JMJD2E histone demethylase | AID 2147 | JMJD2E catalytic domain, FDH-coupled NADH fluorescence (FDH is formaldehyde dehydrogenase) | actives 1.6% (n = 230,000) | B2RXH2 | Potency, µM (titrated, usually from 57.1 µM), without a hit: at the highest dose activity change, negative = inhibition, actives largely listed as inhibitors; active means well fitted inhibition curve with a large enough effect, not every such curve was filed as active; inconclusive means small, poorly fitted or top-dose-only effect, or another doubt; inactive means no such curve, though single readings can be large or run the other way;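 further: 0% = wells with enzyme and -100% = buffer wells without enzyme; nearly all actives have a fitted effect of over 50% in size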
Target sequence (B2RXH2 1-337 limits assumed): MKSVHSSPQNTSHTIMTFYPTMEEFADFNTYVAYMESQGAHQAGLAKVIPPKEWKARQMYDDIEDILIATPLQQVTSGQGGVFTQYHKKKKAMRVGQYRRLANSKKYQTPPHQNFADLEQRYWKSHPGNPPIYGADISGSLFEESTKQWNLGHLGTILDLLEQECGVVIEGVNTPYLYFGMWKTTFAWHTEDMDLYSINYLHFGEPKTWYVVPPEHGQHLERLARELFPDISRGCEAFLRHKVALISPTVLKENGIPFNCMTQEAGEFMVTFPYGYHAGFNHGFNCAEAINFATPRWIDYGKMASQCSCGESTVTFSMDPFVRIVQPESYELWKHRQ
APEX1 inh – APE1 (human) endonuclease inhibition | actives 0.35% (n = 350,000) | Potency, µM (series often up to 65.8 µM), for inactives: at the top dose activity change, negative = inhibition, usual class: inhibitors | P27695 | recombinant APE1, TAMRA/BHQ-2 abasic DNA cleavage fluorescence;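 further: plate controls were vehicle for no effect and reference inhibitor for full effect; nearly all actives have a fitted effect of over 55% in size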
Target sequence (P27695 whole entry, looked up): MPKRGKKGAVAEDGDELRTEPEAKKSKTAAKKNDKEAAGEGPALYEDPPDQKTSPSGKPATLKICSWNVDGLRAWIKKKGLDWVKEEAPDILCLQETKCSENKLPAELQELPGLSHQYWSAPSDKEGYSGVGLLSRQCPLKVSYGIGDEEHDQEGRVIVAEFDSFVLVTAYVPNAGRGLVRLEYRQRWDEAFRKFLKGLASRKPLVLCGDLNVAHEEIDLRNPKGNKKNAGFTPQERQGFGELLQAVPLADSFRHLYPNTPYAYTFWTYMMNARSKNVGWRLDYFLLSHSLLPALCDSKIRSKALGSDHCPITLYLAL
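Incision of a quenched TAMRA/BHQ-2 THF abasic-site duplex (50 nM) by 0.75 nM APE1, after 15 min compound preincubation, measured as fluorescence increase over three 60 s reads. Values normalized to buffer, DMSO and NSC13755 control wells.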
RECQ1 inh-1 – blocks DNA unwinding by human RECQ1; RECQ1 DNA unwinding, red fluorescence kinetic read; P46063; actives 0.54% (n = 240,000); Potency, µM (highest dose often 57.3 µM), for inactives: at the highest dose activity, negative = inhibition, most hits filed as inhibitors; AID 2549;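 further: plate controls were vehicle for no effect and no enzyme for full effect; nearly all actives have a fitted effect of over 30% in size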
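50 nM RECQ1T1 preincubated 15 min with compound in Tris pH 8.0 buffer with MgCl2, DTT, Tween-20 and 2.5 ug/ml poly(dI-dC); started with 200 nM TAMRA/BHQ-2 forked duplex and 2 mM ATP. Unwinding read as fluorescence (525/598 nm), two reads 2 h apart.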
BLM helicase inh – Bloom syndrome helicase (human) inhibition | P54132 | recombinant BLM DNA unwinding, fluorescence dequenching | Potency, µM (doses to about 56.1 µM), for inactives: at the highest dose activity change, negative = inhibition, most hits filed as inhibitors | actives 0.2% (n = 350,000) | AID 2528;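 further: plate controls were vehicle for no effect and no enzyme for full effect; nearly all actives have a fitted effect of over 35% in size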
TDP1 inh – blocks human tyrosyl-DNA phosphodiesterase 1; Q9NUW8; recombinant TDP1, AlphaScreen DNA substrate cleavage; Potency, µM (doses to about 130 µM), without a hit: at the top dose activity change, negative = inhibition, actives largely listed as inhibitors; actives 0.28% (n = 350,000); further: nearly all actives have a fitted effect of over 40% in size
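Recombinant E. coli-expressed Tdp1 (1 nM) preincubated with compound 15 min at RT, then 5'-biotin/3'-phosphotyrosine-FITC DNA substrate (15 nM) added for 5 min. AlphaScreen beads (10 ug/ml) added, 10 min RT; tyrosine-FITC cleavage read as signal loss.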
RECQ1 inh conf – confirmation of human RECQ1 helicase inhibitors; shares compounds with RECQ1 inh-1; RECQ1 helicase DNA unwinding, fluorescence; Potency, µM (titrated, usually from 229 µM), without a hit: top-dose activity change, negative = inhibition, usual class: inhibitors; actives 28% (n = 610); AID 2708; further: nearly all actives have a fitted effect of over 45% in size
ADP FP counter – ADP displacement flagged in RECQ1 inhibitor counter-screen | Potency, µM (highest dose often 228 µM), without a hit: at the top dose activity change, negative = inhibition, hits mostly inhibitors | shares compounds with RECQ1 inh-1 | actives 27% (n = 530) | ADP fluorescence polarization displacement counterscreen; further: nearly all actives have a fitted effect of over 45% in size
RECQ1 inh-2 – confirmation of human RECQ1 helicase inhibitors; Potency, µM (top dose mostly 119 µM), without a hit: at the highest dose activity, negative = inhibition, usual class: inhibitors; actives 15% (n = 1,100); AID 504841; recombinant RECQ1 DNA unwinding, red fluorescence; shares compounds with RECQ1 inh-1; further: nearly all actives have a fitted effect of over 50% in size
Numbers without * were called inactive; i = inactive; ? = inconclusive; . = no result shown; ! = not active in a repeat; [ ] = another dose, or the depositor's remark. Unless noted, the call rests on the fitted dose curve; in most records, active means well fitted curve in the direction sought with a large enough effect; inconclusive means small, poorly fitted or top-dose-only effect, or another doubt; inactive means no such curve, though single readings can be large; an effect the other way counts as inactive or inconclusive. Unless noted, on the % scale 0 is the no-effect control and ±100 the full control effect; potency means the concentration at half of the fitted maximal effect.

SMILES | L3MBTL1 block | KDM4E inh | APEX1 inh | RECQ1 inh-1 | BLM helicase inh | TDP1 inh | RECQ1 inh-2 | others
COc1ccc(CNCC(O)(c2ccc(Cl)cc2)c2ccc(Cl)cc2)cc1OC | -4% | 7% | -2% | 14µM* | -14% | 0% | . | RECQ1 inh conf=?;ADP FP counter=22µM*
CC(=O)OCC1=C(C(=O)O)N2C(=O)C(NC(=O)Cc3ccccc3)C2SC1 (centres undefined) | . | . | . | . | -12% | . | .
CCN1CCC(N(Cc2ccc3c(c2)OCO3)C(=O)Nc2cc(Cl)ccc2C(=O)OC)CC1 | . | . | . | . | 11% | 4% | .
COc1cc2c(s1)c1cnn(Cc3ccccc3F)c(=O)c1n2C | . | . | . | . | . | 0% | .
CC(C)(C)c1cccc(S(=O)(=O)N2CCN(c3nc(-c4cccs4)nc4ccccc34)CC2)c1 | . | . | . | . | . | 0% | .
Cc1cc(O)ccc1C1(c2ccc(O)cc2C)OC(=O)c2ccccc21 | -3% | 3% | 3% | -10% | -9% | 1% | .
CCc1sc(C(C2C(=O)CC(C)(C)CC2=O)C2C(=O)CC(C)(C)CC2=O)cc1[N+](=O)[O-] | -1% | -18% | -7% | 3.2µM* | -4% | 0% | -12%
COc1ccccc1-c1csc(NC(=O)c2cc(-c3cccs3)nc3ccccc23)n1 | -9% | ? | 15% | ? | -15% | 1% | -13%
Cc1nn(-c2ccccc2)c(Cl)c1C(=O)NCc1cccs1 | -14% | 4% | 0% | ? | -21% | 0% | -22%
Cc1ccccc1NS(=O)(=O)c1cc(C(=O)N2CCc3ccccc3C2)ccc1C | -5% | -1% | -4% | ? | -7% | 7% | -8%
O=C(Cn1c(=O)n(-c2ccc(Cl)cc2)c(=O)c2oc3ccccc3c21)Nc1ccccc1 | . | . | . | . | 2% | 5% | .
CC(=O)Nc1ccc(S(=O)(=O)/N=C2\SCCN2S(=O)(=O)c2ccc(NC(C)=O)cc2)cc1 | -67% | -17% | ? | ? | 4% | -3% | -11%
CCOC(=O)c1c(NC(=O)/C=C/C(=O)O)sc(C)c1-c1ccc(C(C)(C)C)cc1 | -7%[11.4 µM] | -3% | 8% | ? | -12% | 10% | 50µM*
Cc1ccc(C(=O)CSc2nnnn2Cc2ccccc2)cc1C | . | 0% | 5% | ? | -8% | -2% | -2%
Cc1ccc(S(=O)(=O)NNC(=O)Nc2ccc(Cl)cc2)cc1 | 2% | 8% | 1% | 22µM* | -11% | 3% | -18%
Cc1nn(C)c(Cl)c1S(=O)(=O)N(Cc1ccco1)c1ncnc2nc[nH]c12 | . | . | . | . | . | 1% | .
Nc1ccc(-c2nc3ccc(N)cc3s2)cc1 | . | ? | -8% | -11% | -1% | . | .
CCOC(=O)c1c(NC(=O)/C=C\C(=O)O)sc(C)c1-c1ccccc1 | 4% | -5% | -1% | i | -1% | 6% | .
COC(=O)c1cn(C)c2ccc(S(=O)(=O)N3CCCC3)cc2c1=O | -5% | -27% | -3% | ? | -2% | 4% | -31%
CCn1c(CSc2nnc3ccccn23)nc2cc(C(=O)O)ccc21 | 5% | -3% | -7% | 10µM* | -7% | 2% | 56µM* | RECQ1 inh conf=45µM*;ADP FP counter=2µM*
CCn1c(CSc2n[nH]c(N)n2)nc2cc(C(=O)O)ccc21 | 22% | -11% | ? | 32µM* | -9% | -7% | 56µM*
O=C(Cc1cnn(-c2ccccc2)c1)c1ccc(O)c(O)c1O | . | 13µM* | ? | 3.2µM* | -10% | -1% | . | RECQ1 inh conf=-2%[114 µM];ADP FP counter=30%[91.9 µM]
COc1ccc(NC(=O)c2cc(C)nc3ccccc23)cc1S(=O)(=O)N1CCOCC1 | 5% | . | 31% | . | . | 0% | .
COc1ccc(OCC(O)CN2CCC(CN3C(=O)c4cccc5cccc(c45)C3=O)CC2)cc1 (centres undefined) | -6% | -2% | 4% | i | -13% | 3% | .
O=C(NCC1CCCO1)c1onc(CSc2cccc3ccccc23)c1C(=O)O (centres undefined) | 2% | 9% | -1% | -10% | -1% | 2% | . | RECQ1 inh conf=5%;ADP FP counter=2%
SMILES | L3MBTL1 block | KDM4E inh | APEX1 inh | RECQ1 inh-1 | BLM helicase inh | TDP1 inh | RECQ1 inh-2 | others
CC(C)(CNC(=O)C1CCN(S(=O)(=O)c2cc([N+](=O)[O-])ccc2Cl)CC1)N1CCOCC1 | 1% | . | 18% | . | . | 0% | .
CC(C)[C@H](NS(=O)(=O)c1ccc2c(c1)OCCO2)C(=O)OCC(=O)Nc1cc(Cl)ccc1Cl | -2% | 1% | 10% | 50µM* | -6% | 3% | -16%
Cc1nc(NC2CCCCC2)c2nc(-c3ccccc3)n(CCN3CCCCC3)c2n1 | . | ? | ? | 1% | -7% | . | .
O=C(NCc1n[nH]c(=S)n1-c1cccc(C(F)(F)F)c1)c1ccc(S(=O)(=O)N2CCCC2)cc1 | . | -9% | 25% | i | -1% | 3% | . | RECQ1 inh conf=-4%;ADP FP counter=8%
S=c1[nH]nc(-c2ccccn2)n1/N=C/c1ccc(Cl)c(Cl)c1 | ? | -7% | -2% | -3% | -3% | 8% | .
O=C(O)CCC(=O)N1CCc2cc(S(=O)(=O)NC3CCCC3)ccc21 | 5% | 3% | 18% | -8% | -1% | 6% | . | RECQ1 inh conf=10%;ADP FP counter=-3%
CS(=O)(=O)Nc1cccc(-c2cc(F)c(S(=O)(=O)N3CCN(S(=O)(=O)c4ccc5c(c4)OCCO5)CC3)cc2F)c1 | . | . | . | . | . | -5% | .
COc1ccc(S(=O)(=O)NCc2ccc3c(c2)cc(C)n3C)cc1 | -5% | -7% | -11% | 32µM* | -13% | 9% | ?
Cc1cc(C(=O)COC(=O)c2cccn2C)c(C)n1Cc1ccco1 | -57% | -13% | ? | ? | -18% | 3% | -18%
N=C(N)c1ccccc1 | . | 12% | 4% | 14µM*! | -1% | 5%[56.1 µM] | . | RECQ1 inh conf=8%[114 µM];ADP FP counter=20%[91.9 µM]
Cc1csc(N/N=C/c2ccc(O)c([N+](=O)[O-])c2)n1 | . | -23% | ? | 14µM* | ? | ? | . | RECQ1 inh conf=3%[114 µM];ADP FP counter=?
O=C(CNC(=O)C1COc2ccccc2O1)N/N=C\c1ccccc1Cl (centres undefined) | . | . | 80% | . | 0% | 4% | .
CCn1c(SCC(=O)NCc2ccco2)nnc1C(C)C | -4% | ? | -3% | -10% | 1% | -2% | .

Bioassay records deposited in PubChem by National Center for Advancing Translational Sciences (NCATS).
